Results from PubChem BioAssay AID1159580 (chemical genetic matrix, 2015).
Screen size: about 5,500 compounds; about 2,000 (36%) were called active. Another 18% or so got no clear call; they are omitted. Rule as the data show it: active = normalized growth mostly below about 0.91 (no sharp cut-off); inconclusive = no clear call, values can overlap the other calls; inactive = mostly above about 0.92. The list shows a part of the results.

Assay: chemical genetic growth profiling, strain panel (AID 1159580);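 also: tested at 20 µM; growth read once vehicle control cultures reached saturation at 30 °C; 1 = growth at the plate median or of vehicle wells; lower values mean less growth of the strain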
Settings: S. cerevisiae deletion strains, growth OD

Measured: normalized growth

C[C@]12CCC3c4ccc(OS(=O)(=O)O)cc4CCC3C1CCC2=O (some centres undefined)
inactive: locus YAL021C, strain ccr4, hits give low values 0.957 | locus YAL026C, strain drs2, hits give low values 1.01 | locus YAL030W, strain snc1, hits give low values 0.986 | locus YBL061C, strain skt5, hits give low values 0.967 | locus YBR009C, strain hhf1, hits give low values 1.02 | locus YBR023C, strain chs3, hits give low values 0.987 | locus YBR171W, strain sec66, hits give low values 1 | locus YBR231C, strain swc5, hits give low values 1.01 | locus YBR279W, strain paf1, hits give low values 0.999 | locus YCL011C, strain gbp2, hits give low values 0.998 | locus YCL016C, strain dcc1, hits give low values 0.986 | locus YCL061C, strain MRC1, hits give low values 1.01 | locus YCL069W, strain vba3, hits give low values 0.995 | locus YCR088W, strain abp1, hits give low values 0.998 | locus YDL005C, strain med2, hits give low values 0.978 | locus YDL040C, strain nat1, hits give low values 1 | locus YDR001C, strain nth1, hits give low values 0.995 | locus YDR069C, strain doa4, hits give low values 0.989 | locus YDR137W, strain rgp1, hits give low values 0.976 | locus YDR159W, strain sac3, hits give low values 1 | locus YDR195W, strain ref2 0.999 | locus YDR297W, strain sur2, hits give low values 1 | locus YDR334W, strain swr1, hits give low values 0.993 | locus YDR335W, strain msn5, hits give low values 1 | locus YDR392W, strain spt3, hits give low values 0.923 | locus YEL003W, strain gim4, hits give low values 0.998 | locus YEL037C, strain rad23, hits give low values 1.01 | locus YEL061C, strain CIN8 (second series), hits give low values 1.03 | locus YER015W, strain faa2, hits give low values 0.993 | locus YER016W, strain bim1, hits give low values 0.962 | locus YER111C, strain swi4, hits give low values 0.959 | locus YER155C, strain BEM2 (second series), hits give low values 1 | locus YFR010W, strain ubp6, hits give low values 1.02 | locus YGL167C, strain pmr1, hits give low values 1 | locus YGL173C, strain kem1, hits give low values 0.97 | locus YGL227W, strain vid30, hits give low values 0.981 | locus YGL240W, strain doc1, hits give low values 0.983 | locus YGL253W, strain hxk2, hits give low values 0.996 | locus YHR013C, strain ard1, hits give low values 0.939 | locus YHR027C, strain rpn1, hits give low values 1.01 | locus YHR030C, strain SLT2, hits give low values 0.961 | locus YHR079C, strain IRE1, hits give low values 0.961 | locus YHR142W, strain chs7, hits give low values 0.983 | locus YJL092W, strain hpr5, hits give low values 1 | locus YJL095W, strain BCK1 (second series), hits give low values 0.977 | locus YJL095W, strain BCK1, hits give low values 0.992 | locus YJL115W, strain asf1, hits give low values 0.995 | locus YJL129C, strain trk1, hits give low values 0.958 | locus YJL154C, strain vps35, hits give low values 0.974 | locus YJL164C, strain tpk1, hits give low values 0.996 | locus YJL166W, strain qcr8, hits give low values 1.01 | locus YJR066W, strain TOR1, hits give low values 0.942 | locus YKL160W, strain elf1, hits give low values 0.928 | locus YKR026C, strain gcn3, hits give low values 1 | locus YKR091W, strain srl3, hits give low values 0.991 | locus YLL001W, strain dnm1, hits give low values 1.02 | locus YLL026W, hits give low values 1.02 | locus YLL041C, strain sdh2, hits give low values 0.991 | locus YLR027C, strain aat2, hits give low values 1.01 | locus YLR113W, strain HOG1, hits give low values 1.02 | locus YLR221C, strain rsa3, hits give low values 1.04 | locus YLR258W, strain gsy2, hits give low values 1 | locus YLR262C, strain YPT6 (second series), hits give low values 0.984 | locus YLR320W, strain mms22, hits give low values 1.01 | locus YLR342W, strain FKS1, hits give low values 0.971 | locus YLR357W, strain rsc2, hits give low values 0.983 | locus YLR370C, strain arc18, hits give low values 1.01 | locus YLR384C, strain iki3, hits give low values 0.981 | locus YML120C, strain ndi1, hits give low values 1 | locus YMR058W, strain fet3, hits give low values 1.01 | locus YMR125W, strain sto1, hits give low values 0.97 | locus YMR129W, hits give low values 1.01 | locus YMR205C, strain PFK2, hits give low values 1 | locus YMR231W, strain pep5, hits give low values 0.995 | locus YNL071W, strain lat1, hits give low values 1.02 | locus YNL183C, strain NPR1, hits give low values 0.975 | locus YNL209W, strain ssb2, hits give low values 0.985 | locus YNL248C, strain rpa49, hits give low values 0.89 | locus YNL322C, strain KRE1 (second series), hits give low values 0.948 | locus YNR049C, strain mso1, hits give low values 0.99 | locus YOR001W, strain rrp6, hits give low values 1.03 | locus YOR070C, strain gyp1, hits give low values 0.987 | locus YOR080W, strain dia2, hits give low values 0.991 | locus YOR083W, strain WHI5, hits give low values 0.912 | locus YOR106W, strain vam3, hits give low values 0.971 | locus YOR231W, strain MKK1, hits give low values 1 | locus YOR265W, strain rbl2, hits give low values 1.01 | locus YOR270C, strain vph1, hits give low values 0.917 | locus YOR290C, strain snf2, hits give low values 0.977 | locus YPL051W, strain arl3, hits give low values 0.987 | locus YPL078C, strain atp4, hits give low values 0.965 | locus YPL106C, strain sse1, hits give low values 0.968 | locus YPL240C, strain hsp82, hits give low values 0.999 | locus YPL256C, strain CLN2, hits give low values 0.982
